# Reference: the supplement of paper PMC11417369
# The full ranking holds about 25,000 sequences; the median of “ln(normalized median fluorescence intensity)” is about 7.1, and the highest 2% start at about 10. The sample as a whole holds a higher share of the highest values than the screen did.
# System: PfSIP2 AP2 domain 1 (GST-tagged)
# Assay: gcPBM binding intensity (ln(normalized median fluorescence intensity)); higher = stronger DNA binding
# Summary of the method: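 After 1 h on an Agilent 4 × 180k array of primer-extended double-stranded 36-bp intergenic genomic probes and negative controls, bound GST-tagged P. falciparum DNA-binding domains were detected with Alexa488 anti-GST antibody and scanned at 488 nm. The domains had been expressed in E. coli, and binding took place in 1× PBS with 1% milk, 0.2 mg/ml BSA, 0.5% salmon testes DNA and 0.03% Triton X-100. Binding intensity is the highest Masliner-normalised natural-log median intensity across replicate spots of either probe orientation.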
row,Sequence,gcPBM binding intensity (ln)
1,AATAATATATGGTGTACACAAAAGTATAAATAATTT [CACACA_site5338],7.15
2,ATAAATGAACAAGTGGCACACACACCGTATAACTAA [CACACA_site9047],6.91
3,TTTTCTAAATAAATAGTGCATTTATTATATATACAT [GTGCAC_site9766],9.15
4,TTATATTAGCCGATGGTGCATATATTTATAGGAAAA [GTGCAC_site9518],10.1
5,TTCTATGCATTTATAGTGCATGTAAAATATAAGATA [GTGCAC_site9466],10.9
6,AATATAAATATAAATATAAATATATATATATATATA [TGCATGCA_negctrl_site603],9.38
7,TCCTTTTGAACCCTTTTTCTCACAAGACCTTTATAT [TGCATGCA_negctrl_site413],7.05
8,ATTAACTATCATAACACACACAGTAGACATATTTTT [CACACA_site1822],7.04
9,AAAGAAATAAGGTGCACACATATACATATATATATA [CACACA_site429],11.9
10,TATTAAATTATATAGACACACATTATGTATATATAT [CACACA_site345],7.49
11,GTATTATATATATAGGTGCATATATATATATAAATA [GTGCAC_site9787],10.8
12,TACAAACACCCATATACACACAAAAAAAAAATAAAA [CACACA_site5421],7.05
13,TAAATTGAGTATATTACACACATATAAATATATTAT [CACACA_site4027],6.88
14,AAAAATAAATATACATGTACATAATAATAATATATA [XGTACX_site8359],6.97
15,CATATATAAATATAAATATATATATATATATATATG [XGTACX_negctrl_site493],7.56
16,TGATAAAATATTAAATTATTTCTTTATTTAAAGATT [CACACA_negctrl_site370],6.67
17,AGTGTTTTTTATAAAGTGCAATATAAAAACAAAATG,8.59
18,GACAATATTAAAACATGTACATGCATTTTATGAATA [XGTACX_site553],7.05
19,ATAAAAATAAAAAGTGTGCACACAAAAATATATATA [GTGCAC_site9931],8.78
20,ATTAAGACACATTGCACACGTGCACCCATAGAAAAA [CACACA_site408],12.2
21,AATTGAGAAGTGTGTTGTACATAATGGCACATACCT [XGTACX_site1370],7.22
22,ACATATAAAATATATACACACATATAAATACATTAA [CACACA_site3867],7.06
23,TATTCAGGTCCAATGGTGCAATATATTTTTGTAATA [GTGCAC_site9607],10.5
24,ATATATATGTATATGTGTACTTATATTTGTCATTTT [XGTACX_site1317],7.11

row,Sequence,gcPBM binding intensity (ln)
1,TATGCAAGGAACCACACACACACACGGAAATGTATA [CACACA_site6490],6.94
2,ATACAGTTGCATATGGTGCACGAATAATACACCTAT,11.3
3,TTAACGCTTATTTTTTGTACTTATTTTATTTTAAAT [XGTACX_site3977],7.22
4,ATATTTAACAGGTTAAAAATATAAACAAATAAATAA [CACACA_negctrl_site907],6.85
5,TTAAAAGTAAGCAAAGTGCATATAACAAAAGTAAAG,8.19
6,ATTGTGCACTTATATGCACACATTTTAGTTTTTTTT [CACACA_site2028],10.6
7,ATTATGCACGGACACACACACACACCCCTAAAAAAT [CACACA_site5426],7.88
8,TTCTAATATTTACATAATATATAGAAATATAAAGGT [XGTACX_negctrl_site504],7.4
9,TTATCTCTACAAAGTGCACACACGTAAAAACATATA [CACACA_site3957],10.4
10,GCCGCACCCAGATACGCACACAAGAAAAAAATATTC [CACACA_site3456],11.1
11,ATTATATACATATATGCACACAAAAAAATATATATT [CACACA_site8508],7.28
12,ATATATATATATATATGTACGTACTCAGTTATGCCT [XGTACX_site453],9.2
13,AAATAATATATTCTATATAATAAATTATAAATATAA [GTGCAC_negctrl_site558],6.58
14,TATGTATAAATATATGCACACATATATATATTTATA [CACACA_site9150],7.18
15,TACTATAAGATATATACACACAAGAAATACAAAACG [CACACA_site6764],7.53
16,ATTTATTTCTTGTTAGTGCACTTTCTTTGGTAAAAT,11.1
17,TTTTTGTATCCTTTTAATATTAAATAAAAGGAATGT [CACACA_negctrl_site1468],7.02
18,GATAAATAATAATAAGGTACACATAAAATATTCCTT [XGTACX_site2963],6.86
19,AAAAATTAACAAAAGGTGCAAACAAATAGTGGTTTT [GTGCAC_site9998],10.8
20,ATAGTAATGCATAAATATATATTATATATATATATA [XGTACX_negctrl_site576],9.1
21,CAAATAATATTATGAAGTACTTCAAATTTTGAAAGA [XGTACX_site2530],6.98
22,ATATATTTTATATAGTGTACTTTAATTTTTTTTTTT [XGTACX_site5550],6.83
23,AAATATTTATAAATTGCACACAAATAATAACATTAT [CACACA_site8737],7
24,AAAAGGAACGGACACACACACATATATATATATATA [CACACA_site5894],9.31

row,Sequence,gcPBM binding intensity (ln)
1,AAAACATTGTTGAACTGTTTTATTTATAAATATAAG [XGTACX_negctrl_site393],7.02
2,TTAAATTACTAATGTGCACACATACTAACGTTTAAA [CACACA_site3573],9.21
3,TTATATTAATTTTGTTGTACTATTTGTGCATTAAAT [XGTACX_site4790],7.42
4,TTTAAATACAGACATACACACATACACGCACATATA [CACACA_site6400],7.17
5,TCCTTATTTATATAATGTACTTTTTTTTTTCATTTT [XGTACX_site4275],6.92
6,ATATATATATATATTACACACTTTTTCTTTTTTTTT [CACACA_site2780],9.47
7,TTTATTTTTAACAGTGCACACATAACTTAATTATAT [CACACA_site8681],10.5
8,AAATATAATATATGCACACATACATACAGATATATA [CACACA_site4235],7.09
9,AAGATAATTACGCACACACACACACGCCCACAACTA [CACACA_site7255],7.34
10,AAAGAATTATATAAGGTGCACGAATGTTTCTTTAAT,10.9
11,AAATTGAGACAACAGGTGCATATAAATATACAGTGT [GTGCAC_site9634],10.6
12,TCCTTATATTTGCACACACACACAAGAAAATGAAAA [CACACA_site6613],8.3
13,AAATGAATTTAACAATGTACACATATATTATAAATA [XGTACX_site1449],7.13
14,TAAATAGGAAAACCTATACACACTTTAAAAAAAATA [CACACA_site1621],6.75
15,ACAAGTATTCCTTTTGCACACCTTTCTGCACCTTAT [CACACA_site3873],11.7
16,AAAAGACATTTTTTTTTATAAATACACACGTACGTG [TGCATGCA_negctrl_site281],6.95
17,TATTTATTTTTTTTTGTGCACTTAATATAATCTTAC,10.4
18,ATAGATGCATATTATACACACATATGTAAATACATT [CACACA_site4691],7.06
19,GTATAGTACAAATAAGTGCATATAAAAGAAATACAG,8.56
20,GCTTTAATCTGAAAGTGTACAGATAATATATTTATA [XGTACX_site2462],7.15
21,TTTTGTTTATGTGTGCATTATATTATATTTTTTATT [TGCATGCA_negctrl_site146],7.83
22,TATAAAACGGATGAACAACAAATCATATGGCACAAA [TGCATGCA_negctrl_site608],7.23
23,CGCGCACCCAGACACACACACACACCGATATATATA [CACACA_site8687],10.6
24,TTCATTGTGTTAACGGTGCATATATTTTTTCACCGT [GTGCAC_site9464],10.3

row,Sequence,gcPBM binding intensity (ln)
1,ATTTAAGTAGTACATACACACACATATACAAAAAGA [CACACA_site9317],7.39
2,TTTTTTTTTGGGGGTGCATGCAAGACATATATTTAA [TGCATGCA_site228],11.6
3,ATATATAACGGGCACACACACATTTACGTATGAATA [CACACA_site1833],7.39
4,CATAATATGTGGACTTTACACACTTGTTTTAAAATT [CACACA_site819],6.87
5,ATTTTTTTTTTTTTATGTACATATAGGTGCAAATCA [XGTACX_site6748],11.4
6,ATCATATTTTTATGTGTGCACTTTTTTTTTTTTTTT [GTGCAC_site9555],10.8
7,ATGGGGAATAATGAATGTACACAAATAAAAAGTTGG [XGTACX_site4015],7.13
8,AAAATAAAAAAAATAAATAAAAAAAATAATAATAAA [CACACA_negctrl_site563],6.55
9,TGTGTTCATATATGCACACGCATATATATTATTGTT [CACACA_site3822],7.02
10,TTTTTAAAATATTTAACACACAATTATAATGCATAA [CACACA_site3932],7.23
11,ATATAATATGGTATTACACACTGTTAAAAGTATGGC [CACACA_site5190],7.03
12,TAAAAACATTTAAATTGTACGGAAATAAAAATTTTT [XGTACX_site8225],6.94
13,ACATTTAAAATTTATGCATGTGGTGTTTTGTATATA [TGCATGCA_site534],7.26
14,TACAAATATATATGCACACACATATACATACATATA [CACACA_site2182],7.31
15,ATTTGTTCATTTGGTTGTACATAATTTATTTTTATA [XGTACX_site785],7.26
16,GTACATTGTAAGGATGGAAAAGCTAAACATTATAAT [XGTACX_negctrl_site339],6.99
17,GCAAATCATGCTATGGTGCATATGTAAGATGAGCAT,10.6
18,CAAAACAAAGTTGCCGCACACAGATACGCACCCAAG [CACACA_site3455],11.9
19,TATATATATATGTGCACACATAATAAAAAAAAAAAT [CACACA_site3831],9.49
20,TTTTATTTATTATTATGTACACACTATATTAAAACA [XGTACX_site1265],7.13
21,TGAACATTATAGAAAAGTACTTAGTTTTTAAAAAGA [XGTACX_site6864],7
22,TATACGTAATAATATGCACACAAATAAACTTTATAA [CACACA_site9166],8.88
23,AATAGGTGCCTTTTTTCACACACATGTCAACTAAAT [CACACA_site8846],9.34
